Mot1-301 SUMO – inhibitors of SUMOylation pathway: yeast Mot1-301 growth rescue; S. cerevisiae Mot1-301 growth rescue, ATP luminescence, 38.5C; percent above DMSO median, 100 means doubled; growth rescue, % at 18.8 µM; 320,000 compounds, 1% hits;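 active means every valid replicate shows activation above 250% relative to neutral control wells; inactive means the rest, any valid replicate at or below 250%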;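 further: OY570 slx delta 5 strain wells were the positive control but not used for scaling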
NR3A LBD binder – NR3A (human) ligand-binding domain modulation | NR3A LBD differential scanning fluorimetry, Tm shift; 0% = protein alone, 100% = glycine-bound protein | Tm shift relative to glycine control, % at 25 µM | 340,000 compounds, 2.5% hits | AID 1259313;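 active means melting temperature shift of at least 10% of the positive control shift, at one fixed dose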
AI-2 QS mod – modulators of Vibrio harveyi AI-2 quorum sensing system | Vibrio harveyi JMH597 AI-2 luminescence/OD600 ratio, 9 h; stronger effect = lower value; strain lacks LuxN and CqsS sensors; 0 = neutral-control median | activity change, % at 7.5 µM | 300,000 compounds, 0.4% hits | AID 2094; in the data active means activity change below about -75%, passing the limit was not always enough;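 further: luminescence divided by OD600 gain over 9 h not by final OD600 alone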
NTR1 ag – NTR1 (human) agonism; P30989; NTR1-U2OS beta-arrestin-GFP spot imaging, agonist mode; activation, % at 20 µM; 330,000 compounds, 0.17% hits;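 active means activation at or above 40% of the spot to cytoplasm intensity ratio, with at least 20 cells analyzed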;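 further: 0% = DMSO without peptide and 100% = 100 nM NTR1 peptide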
Target sequence (P30989 whole entry, looked up): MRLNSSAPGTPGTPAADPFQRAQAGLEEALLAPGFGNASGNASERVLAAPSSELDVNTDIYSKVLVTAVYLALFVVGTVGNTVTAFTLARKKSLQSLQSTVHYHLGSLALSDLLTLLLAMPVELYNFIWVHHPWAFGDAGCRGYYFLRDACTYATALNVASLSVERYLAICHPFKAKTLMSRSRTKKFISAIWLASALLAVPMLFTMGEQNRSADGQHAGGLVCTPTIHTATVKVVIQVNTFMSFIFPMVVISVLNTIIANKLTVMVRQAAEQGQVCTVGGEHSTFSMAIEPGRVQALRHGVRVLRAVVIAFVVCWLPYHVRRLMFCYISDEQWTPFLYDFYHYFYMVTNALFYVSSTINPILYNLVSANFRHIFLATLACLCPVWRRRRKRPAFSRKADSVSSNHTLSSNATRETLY
Cardio protect – myocardial damage modulation in H9c2 cells. H9c2 cardiomyocytes, H2O2 injury protection, ATPLite, 2 h. protection from H2O2 cell death, % at 20 µM. 360,000 compounds, 0.63% hits. AID 588492;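 active means compounds giving at least 50% protection of heart cells from peroxide-induced death in the single-dose screen, raw or plate-pattern-corrected value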;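 further: 0% = DMSO wells with peroxide and 100% = DMSO wells without peroxide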
AHR activator – human AHR activation; AHR-responsive luciferase reporter cells, luminescence; 320,000 compounds, 2.5% hits; AID 2796; activation, % at 5 µM; P35869; in the data active means activation above about 47%;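 further: 0% = vehicle wells and 100% = reference agonist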
* = called active by the depositor; . = no result given; + = active, no number. Only some compounds are listed: those with a hit (about 6.2% of all), similar ones and a draw of the others.

SMILES	Mot1-301 SUMO	NR3A LBD binder	AI-2 QS mod	NTR1 ag	Cardio protect	AHR activator
CC(OC(=O)CCc1nc2ccccc2c(=O)[nH]1)C(=O)Nc1cccc(C(F)(F)F)c1 (stereo not drawn)	-4	-2	.	1	34	0
CCNC(=S)N(Cc1ccccc1)Cc1nc2ccccc2c(=O)[nH]1	179	10*	21	1	-4	1
CCOC(CN=c1nc(N(C)C)ss1)OCC	.	22*	.	.	-16	.
Cc1ccc(S(=O)(=O)N(C)CC(=O)Nc2nc3ccccc3s2)cc1	6	-11	20	0	-15	8
O=C(/C=C/c1ccccc1)NC(=S)Nc1ccccc1C(=O)NC1CCCCC1	14	25*	13	0	-10	-3
COc1ccc(NC(=O)CSc2nc3c(cc2C#N)CN(C)CC3)cc1	16	-1	18	-2	-2	10
O=C(CC1SC(=NCc2ccccc2)NC1=O)Nc1ccccc1 (stereo not drawn)	+	-1	-1	3	3	14
CC1(C)C=Cc2c(ccc3c2OC[C@H](c2ccc(O)cc2O)C3)O1	61	19*	.	27	-7	6
Cc1cc(NC(=O)c2sc(Nc3ccc(F)cc3)nc2N)no1	-1	-9	-11	3	9	56*
CC(C)c1ccc(C(=O)NN2C(=O)C3CCCCC3C2=O)cc1 (stereo not drawn)	-1	25*	-36	0	-8	8
CCCOc1ncnc2c1[nH]c1ccccc12	-1	2	6	0	-16	80*
CCc1nnc(NC(=O)c2sc3nc4c(cc3c2N)CCCCCC4)s1	21	-6	15	9	-2	50*
COc1ccc(Cl)cc1NC(=O)NNC(=O)C(=O)Nc1ccc(F)cc1	.	.	.	.	7	.
Cc1[nH]c(=O)c(C#N)c(C)c1CCC(=O)NCc1ccc(Cl)cc1	-9	-1	29	-1	6	9
CCCc1ccc(-c2cc(C(=O)NCCc3ccc(S(N)(=O)=O)cc3)c3ccccc3n2)cc1	12	12*	25	8	-10	13
CC(C)NC(=O)CC(c1ccccc1)c1cc(Br)ccc1O (stereo not drawn)	-13	-3	-7	0	-1	1
CCc1nc2ccc(C(=O)N(CC)CCN(C)C)cn2c1N(CC)C(=O)NCCc1ccccc1	.	.	.	.	8	.
CCOc1cc(/C=C2\C(=O)ON=C2c2ccccc2)cc(Br)c1O	25	.	26	31	-16	3
O=C(CCCCCCCC(=O)c1ccccc1)c1ccccc1	-4	24*	7	0	-23	-4
O=Cc1ccc(OC(=O)Cc2ccc(F)cc2)cc1	14	.	6	0	.	2
CCc1ccc(OCC(=O)NNC(=O)c2ccc(NC(=O)C3CC3)cc2)cc1	264	-1	23	0	-1	-1
CN(C(=O)C1CCCO1)C1CCS(=O)(=O)C1 (stereo not drawn)	10	14*	10	0	4	3
Cn1cccc1-c1cc(C(=O)N/N=C/c2ccc(Cl)cc2)[nH]n1	10	19*	.	0	2	21
COc1ccc2nc(-n3c(O)c(C4=c5ccccc5=NC4=O)[nH]c3=S)sc2c1	-21	17*	6	.	1	23
COc1ccc(N(C(=O)CCl)C(C(=O)NCCc2ccccc2)c2cccs2)cc1Cl (stereo not drawn)	264*	0	17	.	-19	0
SMILES	Mot1-301 SUMO	NR3A LBD binder	AI-2 QS mod	NTR1 ag	Cardio protect	AHR activator
CC1(NC(=O)Nc2cc([N+](=O)[O-])ccc2O)CCS(=O)(=O)C1 (stereo not drawn)	-4	-1	.	1	-1	0
COc1cc2ccccc2cc1C(=O)Nc1cccnc1	2	1	21	1	-4	77*
Cc1cc(C(=O)COC(=O)c2ccc(Cl)c(S(N)(=O)=O)c2)c(C)n1CC1CCCO1 (stereo not drawn)	331*	1	21	-1	-10	0
CC[C@H](C)[C@H]1CNC(=S)N1CC1CCN(CCC(C)C)CC1	.	.	.	.	12	.
C/C(=N/NC(=O)CNC(=O)c1cccs1)c1ccc(Cl)cc1	13	21*	-20	0	4	18
O=C(Cc1csc(-c2ccccc2)n1)NCC(=O)Nc1ccc(F)c(F)c1F	-2	-1	.	-1	4	38
O=C(CC1S/C(=N/N=C/C=C/c2ccccc2)NC1=O)Nc1ccc(Cl)c(Cl)c1 (stereo not drawn)	107	37*	6	7	3	2
O=[N+]([O-])c1ccc(C=Nc2ccccc2)cc1	.	.	.	.	4	.
N#Cc1c(C(F)(F)F)cc(-c2ccc(Cl)c(Cl)c2)nc1SCCN1CCOCC1	20	-2	27	14	-6	65*
Cc1c(C(=O)NC2CCOC2)oc2c(F)cccc12 (stereo not drawn)	10	-1	8	0	0	79*
Cc1nn(C(C)C(=O)NCCCc2ccccc2)c(=O)c2nn(-c3ccccc3)c(C)c12 (stereo not drawn)	4	0	18	0	0	-1
CCOC(=O)CNC(=O)CSc1nc2nc(C)c(Br)cc2[nH]1	-14	0	3	0	50*	8
O=C(NCc1ccccc1)C(c1ccc(Cl)cc1)N(C(=O)c1csnn1)C1CC1 (stereo not drawn)	-24	0	37	-1	2	2
NC(=O)c1ccccc1NC(=O)c1ccccc1Cl	17	-5	13	2	-4	0
O=C(N/N=C/c1cccnc1)c1ccc(NC(=O)c2ccc(Cl)cc2)cc1	-2	14*	6	-1	0	1
O=C(NN=C1c2ccccc2-c2ccccc21)c1ccccc1Br	-9	-7	-38	5	6	41
CC1CN(c2ccc(C(F)(F)F)cc2[N+](=O)[O-])CCN1S(C)(=O)=O (stereo not drawn)	86	14*	13	4	-5	0
Cc1ccc(NC(=O)CN(C)S(=O)(=O)c2cccc3cccnc23)cc1	66	0	22	-1	2	2
O=C(c1ccc(N2CCCCC2)c([N+](=O)[O-])c1)N(c1ccccn1)c1ccccn1	-15	0	7	-1	-7	-2
Cc1nc(NCCNC(=O)c2ccco2)c2c(C)c(C)sc2n1	10	14*	.	-1	-21	27
CCN(CC)S(=O)(=O)c1cccc(-c2n[nH]c(=S)n2/N=C/c2ccc(Br)cc2)c1	2	22*	-4	6	-2	3
Cc1ccc(S(=O)(=O)c2c(C)nn(C(C)(C)C)c2OC(=O)CC(C)C)cc1	4	0	17	4	-13	-1
CC(=O)Nc1ccc(C=NNc2ccc([N+](=O)[O-])cc2S(=O)(=O)Nc2ccccc2C(=O)O)cc1	-14	29*	.	-1	10	-1
